18 sequences from publication PMC5700166 can be followed below.

Residue numbers refer to the chain shown, from its start.

Common to all, as to test: protein-binding microarray (PBM); PBM: ~300 nM protein, 6 mM HEPES pH 7.8, 80 mM KCl, 0.5 mM EDTA, 0.5 mM EGTA, 6% glycerol, 35 ng/ul poly-dIdC, 1% milk, 1 h, room temperature; Ap Aiptasia and Nv Nematostella (sea anemones) / Co Capsaspora / Aq Amphimedon (sponge) / Dm Drosophila / Hu human; RHD is the Rel homology domain; high values mean tight binding
Common to all, as to details: dsDNA, one strand shown

One test deals with T1, GST-Ap-NF-kB RHD (Exaiptasia pallida (Aiptasia), UniProt A0A913YAJ5 2-422).
T1 sequence: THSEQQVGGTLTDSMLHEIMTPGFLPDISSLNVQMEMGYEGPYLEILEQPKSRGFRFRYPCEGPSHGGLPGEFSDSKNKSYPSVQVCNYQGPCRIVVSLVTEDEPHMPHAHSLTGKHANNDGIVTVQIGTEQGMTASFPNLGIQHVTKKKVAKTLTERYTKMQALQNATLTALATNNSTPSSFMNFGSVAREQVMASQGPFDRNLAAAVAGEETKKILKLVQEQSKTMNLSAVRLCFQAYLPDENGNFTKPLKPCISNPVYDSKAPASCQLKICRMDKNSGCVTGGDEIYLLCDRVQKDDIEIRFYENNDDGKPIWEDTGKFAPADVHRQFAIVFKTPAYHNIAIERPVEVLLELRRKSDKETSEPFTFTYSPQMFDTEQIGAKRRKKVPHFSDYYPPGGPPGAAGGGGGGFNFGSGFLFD

Test [1] has as its target T2, GST-Nv-NF-kB (Cys allele) (Nematostella vectensis, UniProt E5G601 2-411).
T2 sequence: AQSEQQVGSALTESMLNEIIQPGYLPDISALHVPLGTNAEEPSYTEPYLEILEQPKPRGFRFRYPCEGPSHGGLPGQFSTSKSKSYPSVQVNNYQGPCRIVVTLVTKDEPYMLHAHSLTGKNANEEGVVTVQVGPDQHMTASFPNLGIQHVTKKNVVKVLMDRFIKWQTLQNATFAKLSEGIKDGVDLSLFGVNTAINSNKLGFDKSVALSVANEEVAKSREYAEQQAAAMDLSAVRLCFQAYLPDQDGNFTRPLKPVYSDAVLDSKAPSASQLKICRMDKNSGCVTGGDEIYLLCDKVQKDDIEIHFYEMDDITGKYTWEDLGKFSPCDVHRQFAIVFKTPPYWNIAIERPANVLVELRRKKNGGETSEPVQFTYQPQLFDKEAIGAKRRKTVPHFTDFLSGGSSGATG

For test [2], the target named is T3, GST-Nv-NF-kB (Ser allele) (Nematostella vectensis, UniProt A7UNT2 2-411).
T3 sequence: T2 sequence with Q21R, C66S, S207N, E215Q, V217A, E225K, A268E, D399E

For a further test, the target named is T4, GST-Co-NF-kB (Capsaspora owczarzaki, UniProt F1ARL5 200-546).
T4 sequence: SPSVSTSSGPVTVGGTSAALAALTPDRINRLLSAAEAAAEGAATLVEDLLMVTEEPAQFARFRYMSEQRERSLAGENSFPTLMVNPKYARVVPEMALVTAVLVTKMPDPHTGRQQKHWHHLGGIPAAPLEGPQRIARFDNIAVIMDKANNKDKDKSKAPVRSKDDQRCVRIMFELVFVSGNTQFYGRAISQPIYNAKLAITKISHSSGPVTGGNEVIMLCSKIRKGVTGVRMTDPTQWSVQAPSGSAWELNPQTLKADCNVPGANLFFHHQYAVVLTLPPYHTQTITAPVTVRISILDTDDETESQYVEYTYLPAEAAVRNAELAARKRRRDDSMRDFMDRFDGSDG

A further test deals with T5, GST-Aq-NF-kB (Amphimedon queenslandica, UniProt A9Y5G7 2-389).
T5 sequence: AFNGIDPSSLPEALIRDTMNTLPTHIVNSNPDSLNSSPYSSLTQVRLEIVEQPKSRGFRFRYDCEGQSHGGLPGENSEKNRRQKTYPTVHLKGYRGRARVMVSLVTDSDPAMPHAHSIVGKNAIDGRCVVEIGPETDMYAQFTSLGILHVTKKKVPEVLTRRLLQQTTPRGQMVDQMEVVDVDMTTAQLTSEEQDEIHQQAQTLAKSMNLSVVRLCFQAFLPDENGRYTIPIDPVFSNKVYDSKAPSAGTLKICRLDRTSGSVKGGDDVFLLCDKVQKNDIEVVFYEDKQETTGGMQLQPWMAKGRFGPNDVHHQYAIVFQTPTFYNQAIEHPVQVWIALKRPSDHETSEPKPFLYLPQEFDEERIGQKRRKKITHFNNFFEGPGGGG

A further test concerns the target GST-Hu-p50 (Homo sapiens, UniProt P19838 7-356).
The target of a further test is T6, GST-Dm-Relish (Drosophila melanogaster, UniProt Q94527 99-473).
T6 sequence: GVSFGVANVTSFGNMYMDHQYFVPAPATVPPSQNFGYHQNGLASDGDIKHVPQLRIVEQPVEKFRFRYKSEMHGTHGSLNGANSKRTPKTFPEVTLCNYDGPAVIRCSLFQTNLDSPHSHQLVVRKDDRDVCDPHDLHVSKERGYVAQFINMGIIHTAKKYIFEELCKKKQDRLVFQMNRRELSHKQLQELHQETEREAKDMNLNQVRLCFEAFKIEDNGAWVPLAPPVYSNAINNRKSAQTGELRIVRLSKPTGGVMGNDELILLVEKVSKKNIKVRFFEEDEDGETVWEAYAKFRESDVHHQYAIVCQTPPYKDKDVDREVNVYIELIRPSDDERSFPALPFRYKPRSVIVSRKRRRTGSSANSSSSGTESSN

Sequence of GST-Hu-p50 (P19838 7-356): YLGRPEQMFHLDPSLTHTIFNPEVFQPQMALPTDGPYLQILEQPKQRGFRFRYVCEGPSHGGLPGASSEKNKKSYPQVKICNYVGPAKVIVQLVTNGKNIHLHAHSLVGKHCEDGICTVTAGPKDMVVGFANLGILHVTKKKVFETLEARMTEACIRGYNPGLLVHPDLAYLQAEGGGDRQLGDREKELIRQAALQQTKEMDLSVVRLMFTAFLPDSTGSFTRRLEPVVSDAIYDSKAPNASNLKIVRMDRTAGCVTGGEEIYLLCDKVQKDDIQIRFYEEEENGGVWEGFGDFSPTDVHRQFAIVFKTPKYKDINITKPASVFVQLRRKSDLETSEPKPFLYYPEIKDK

For the sequence “CCGATTAACATCAAGGTGGGAATTGATGTTAATCGGGTCTTGATTCGCTTGACGCTGCTG”, the binding signal with GST-Ap-NF-kB RHD stood at 1.55 z-score; in test [1], 3.21 z-score; in test [2] it was 2.3 z-score; in the test with GST-Co-NF-kB, 2.52 z-score; with GST-Aq-NF-kB, 1.99 z-score; in the test with GST-Hu-p50 it was 1.71 z-score.

For the sequence “CCGATTAACATCAGACATTTCCCTGATGTTAATCGGGTCTTGATTCGCTTGACGCTGCTG”, the binding signal with GST-Ap-NF-kB RHD amounted to 2.94 z-score; in test [1] it was 4.75 z-score; in test [2] it was 4.39 z-score; in the test with GST-Co-NF-kB, 3.17 z-score; with GST-Aq-NF-kB it was 5.41 z-score; in the test with GST-Hu-p50 it was 3.59 z-score.

As for “CCGATTAACATCAACTTTTTCCCTGATGTTAATCGGGTCTTGATTCGCTTGACGCTGCTG”, the binding signal is 2.88 z-score with GST-Ap-NF-kB RHD; 4.79 z-score in test [1]; 6.57 z-score in test [2]; 5.52 z-score in the test with GST-Co-NF-kB; 3.16 z-score with GST-Aq-NF-kB; 2.68 z-score in the test with GST-Hu-p50.

As for “CCGATTAACATCAAAAGTACCCCTGATGTTAATCGGGTCTTGATTCGCTTGACGCTGCTG”, the binding signal with GST-Ap-NF-kB RHD was 4.78 z-score; in test [1], 4.21 z-score; in test [2], 6.09 z-score; in the test with GST-Co-NF-kB, 5.19 z-score; with GST-Dm-Relish, 7.17 z-score; in the test with GST-Aq-NF-kB it was 4.81 z-score. In the test with GST-Hu-p50, this sequence displayed a binding signal of 4.42 z-score.

In the case of “CCGATTAACATCAAATATTCCCTTGATGTTAATCGGGTCTTGATTCGCTTGACGCTGCTG”, the binding signal with GST-Ap-NF-kB RHD was 5.14 z-score; in test [1], 6.37 z-score; in test [2], 6.41 z-score; in the test with GST-Co-NF-kB it was 3.47 z-score; with GST-Dm-Relish, 3.18 z-score; with GST-Aq-NF-kB, 5.56 z-score. For the same sequence, the binding signal with GST-Hu-p50 turned out to be 4.16 z-score.

For “CCGATTAACATCACACATGCCCCTGATGTTAATCGGGTCTTGATTCGCTTGACGCTGCTG”, the binding signal is 1.13 z-score with GST-Ap-NF-kB RHD; 1.37 z-score in test [1]; 1.04 z-score in test [2]; 1.12 z-score with GST-Co-NF-kB; 1.68 z-score with GST-Aq-NF-kB; 1.36 z-score with GST-Hu-p50.

As for “CCGATTAACATCAGGAATCTCCCTGATGTTAATCGGGTCTTGATTCGCTTGACGCTGCTG”, the binding signal with GST-Ap-NF-kB RHD is 3.91 z-score; in test [1], 6.08 z-score; in test [2], 3.67 z-score; in the test with GST-Co-NF-kB, 1.77 z-score; with GST-Dm-Relish it was 2.25 z-score; in the test with GST-Aq-NF-kB, 7.75 z-score. Further, the binding signal in the test with GST-Hu-p50 was found to be 4.69 z-score.

Turning to “CCGATTAACATCAATTCCCACCCTGATGTTAATCGGGTCTTGATTCGCTTGACGCTGCTG”, the binding signal in the test with GST-Ap-NF-kB RHD is 2.43 z-score; in test [1], 2.6 z-score; in test [2] it was 2.72 z-score; with GST-Co-NF-kB, 3.21 z-score; with GST-Dm-Relish it was 2.33 z-score; with GST-Aq-NF-kB it was 2.03 z-score. For the same sequence, the binding signal with GST-Hu-p50 amounted to 2.02 z-score.

In the case of “CCGATTAACATCAAAACATCCCCTGATGTTAATCGGGTCTTGATTCGCTTGACGCTGCTG”, the binding signal is 6.41 z-score with GST-Ap-NF-kB RHD; 8.11 z-score in test [1]; 8.22 z-score in test [2]; 4.63 z-score with GST-Co-NF-kB; 8.65 z-score in the test with GST-Dm-Relish; 7.07 z-score with GST-Aq-NF-kB. Also, in the test with GST-Hu-p50, the binding signal turned out to be 5.91 z-score.

As to “CCGATTAACATCAGATATTACCCTGATGTTAATCGGGTCTTGATTCGCTTGACGCTGCTG”, the binding signal was determined as 2.58 z-score with GST-Ap-NF-kB RHD; 3.48 z-score in test [1]; 3.01 z-score in test [2]; 2.75 z-score with GST-Co-NF-kB; 4.82 z-score with GST-Aq-NF-kB; 2.16 z-score with GST-Hu-p50.

On to “CCGATTAACATCACAAATTCCCCTGATGTTAATCGGGTCTTGATTCGCTTGACGCTGCTG”, for which the binding signal amounted to 9.44 z-score with GST-Ap-NF-kB RHD; 10.9 z-score in test [1]; 12.6 z-score in test [2]; 8.68 z-score in the test with GST-Co-NF-kB; 8.67 z-score with GST-Dm-Relish; 8.11 z-score in the test with GST-Aq-NF-kB. This sequence showed a binding signal with GST-Hu-p50 of 7.34 z-score.

Consider “CCGATTAACATCAGGGAAATGTATGATGTTAATCGGGTCTTGATTCGCTTGACGCTGCTG”, for which the binding signal was determined as 3.08 z-score with GST-Ap-NF-kB RHD; 4.81 z-score in test [1]; 4.88 z-score in test [2]; 3.3 z-score in the test with GST-Co-NF-kB; 4.45 z-score in the test with GST-Aq-NF-kB; 3.4 z-score with GST-Hu-p50.

With “CCGATTAACATCAAATACCCCCTTGATGTTAATCGGGTCTTGATTCGCTTGACGCTGCTG”, the binding signal in the test with GST-Ap-NF-kB RHD was 8.01 z-score; in test [1], 6.1 z-score; in test [2] it was 6.79 z-score; in the test with GST-Co-NF-kB, 4.41 z-score; with GST-Dm-Relish, 6.19 z-score; in the test with GST-Aq-NF-kB, 6.04 z-score. In the test with GST-Hu-p50, this sequence registered a binding signal of 5.85 z-score.

Regarding “CCGATTAACATCACACATTCCCCTGATGTTAATCGGGTCTTGATTCGCTTGACGCTGCTG”, the binding signal with GST-Ap-NF-kB RHD was 6.52 z-score; in test [1] it was 7.88 z-score; in test [2] it was 8.75 z-score; with GST-Co-NF-kB it was 5.83 z-score; with GST-Dm-Relish, 2.91 z-score; with GST-Aq-NF-kB, 5.41 z-score. For the same sequence, the binding signal with GST-Hu-p50 came to 5.28 z-score.

For “CCGATTAACATCAGGAAACTCCCTGATGTTAATCGGGTCTTGATTCGCTTGACGCTGCTG”, the binding signal was 5.65 z-score with GST-Ap-NF-kB RHD; 7.91 z-score in test [1]; 4.86 z-score in test [2]; 1.88 z-score in the test with GST-Co-NF-kB; 5.39 z-score with GST-Dm-Relish; 9.07 z-score in the test with GST-Aq-NF-kB. In the test with GST-Hu-p50, this sequence displayed a binding signal of 5.86 z-score.

As for “CCGATTAACATCAACGGTGGGAATGATGTTAATCGGGTCTTGATTCGCTTGACGCTGCTG”, the binding signal stood at 1.12 z-score with GST-Ap-NF-kB RHD; 1.46 z-score in test [1]; 1.15 z-score in test [2]; 2.19 z-score in the test with GST-Co-NF-kB; 2.42 z-score with GST-Aq-NF-kB; 1.41 z-score with GST-Hu-p50.

“CCGATTAACATCATCCCGGGAAATGATGTTAATCGGGTCTTGATTCGCTTGACGCTGCTG”: the binding signal in the test with GST-Ap-NF-kB RHD is 1.98 z-score; in test [1] it was 2.94 z-score; in test [2], 2.26 z-score; with GST-Co-NF-kB, 3.63 z-score; in the test with GST-Aq-NF-kB, 2.23 z-score; with GST-Hu-p50 it was 1.36 z-score.

As to “CCGATTAACATCACCATGGGAAATGATGTTAATCGGGTCTTGATTCGCTTGACGCTGCTG”, the binding signal came to 1.25 z-score with GST-Ap-NF-kB RHD; 2.23 z-score in test [1]; 1.45 z-score in test [2]; 2.04 z-score in the test with GST-Co-NF-kB; 1.76 z-score with GST-Aq-NF-kB; 1.98 z-score with GST-Hu-p50.
